Hits are enriched below; roughly 11% of the tested compounds scored in any of these assays.
ALDH1A1 inh: ALDH1A1 (human) enzyme inhibition | Potency, µM (titrated, usually from 75.3 µM), without a hit: at the highest dose activity, negative = inhibition, usual class: inhibitors | actives 7.3% (n = 220,000) | Purified ALDH1A1, NADH fluorescence, propionaldehyde substrate; active = well fitted inhibition curve with a large enough effect, not every such curve was filed as active; inconclusive = small, poorly fitted or top-dose-only effect, or another doubt; inactive = no such curve, though single readings can be large or run the other way;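 also: potency is read from the fitted curve at half-maximal effect; plate controls were no enzyme wells and a reference inhibitor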
Target sequence (P00352 whole entry, looked up): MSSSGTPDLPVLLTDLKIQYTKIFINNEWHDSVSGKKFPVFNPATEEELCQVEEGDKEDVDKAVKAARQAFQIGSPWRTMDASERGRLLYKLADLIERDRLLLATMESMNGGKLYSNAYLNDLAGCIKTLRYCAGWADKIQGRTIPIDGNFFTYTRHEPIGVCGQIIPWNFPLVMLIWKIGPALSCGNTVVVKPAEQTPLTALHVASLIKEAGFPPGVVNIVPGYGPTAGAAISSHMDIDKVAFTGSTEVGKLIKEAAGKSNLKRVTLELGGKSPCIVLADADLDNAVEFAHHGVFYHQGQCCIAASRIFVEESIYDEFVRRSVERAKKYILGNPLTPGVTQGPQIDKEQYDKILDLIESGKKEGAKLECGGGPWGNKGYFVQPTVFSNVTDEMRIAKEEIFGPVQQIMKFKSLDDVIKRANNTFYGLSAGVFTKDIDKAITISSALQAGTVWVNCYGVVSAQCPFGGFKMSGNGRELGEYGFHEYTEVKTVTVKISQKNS
IMPase cell inh: IMPase inhibition in cells | CHO-M1 cells, IP1 accumulation, HTRF TR-FRET ratio | inhibition (IP1 accumulation), % at 46.1 µM | 120,000 tested, under 10 active; active = well fitted curve in the direction sought with a large enough effect in the signal ratio, not every such curve was filed as active; inconclusive = small, poorly fitted or top-dose-only effect, or a change in a side signal; inactive = no such curve, though single readings can be large or run the other way; the % refers to the signal ratio;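 also: cells stimulated with carbachol in lithium chloride buffer; plate controls were DMSO basal wells for no effect and reference inhibitor wells for full effect; higher means more IMPase inhibition seen as more IP1 and lower FRET ratio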
Target sequence (P97697 whole entry, looked up): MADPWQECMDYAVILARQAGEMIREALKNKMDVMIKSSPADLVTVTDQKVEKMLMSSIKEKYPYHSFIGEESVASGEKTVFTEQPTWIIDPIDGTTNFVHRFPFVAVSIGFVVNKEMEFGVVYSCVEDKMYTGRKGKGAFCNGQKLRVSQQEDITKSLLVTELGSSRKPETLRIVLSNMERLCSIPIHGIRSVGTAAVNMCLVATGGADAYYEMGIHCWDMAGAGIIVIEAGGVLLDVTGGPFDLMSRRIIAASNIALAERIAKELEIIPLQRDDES
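CHO-M1 cells (CHO stably expressing M1 receptor), compound up to 46 uM final, stimulated with carbachol (50 uM as added) in buffer with 50mM LiCl, pH 7.4, 30 min at 37C. Cytosolic IP1 read by TR-FRET; AC50 from Hill fits.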
PNC inhibitor: blocks assembly of the perinucleolar compartment. PC3M PTB-GFP, PNC prevalence imaging, 16 h; stronger effect = lower value. activity change (PNC), negative = inhibition, % at 10 µM. actives 3.1% (n = 140,000);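 active = readout at or below -70, meaning at least 70% loss of cells showing the perinucleolar compartment, a nuclear body marking cancer cells; inconclusive = readout between -30 and a set limit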;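 also: plate controls were DMSO wells for no effect and camptothecin positive control wells for full effect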
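PC3M cells stably expressing PTB-GFP, 750–1000 cells/well, treated 16 h at 37 °C with compound (23 nl of library stock), in duplicate. After paraformaldehyde fixation and Hoechst stain, imaged at 20x; PNC prevalence scored by image analysis.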
ALOX12 inhib: blocks human 12-lipoxygenase activity. actives 0.12% (n = 150,000). Potency, µM (titrated, usually from 57.1 µM), inactives show at the highest dose activity change, negative = inhibition, actives largely listed as inhibitors. purified 12-hLO, xylenol orange hydroperoxide absorbance; also: potency is read from the fitted curve at half-maximal effect; nearly all actives have a fitted effect of over 55% in size
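Purified human 12hLO (150 nM final) was preincubated with compounds for 15 min at room temperature in 25 mM Hepes pH 7.0, 0.01% Triton X-100, then reacted with 40 uM arachidonic acid for 30 min. Hydroperoxide was detected with ferrous iron/xylenol orange.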
IMPase Li inh: membrane-permeable IMPase blocker, potentiated with lithium; AID 1457; actives 0.35% (n = 210,000); Potency, µM (doses to about 59.4 µM), inactives show at the top dose activity, negative = IMPase inhibition, usual class: inhibitors; CHO-M1 cells, IP1 TR-FRET (IP-One), carbachol + lithium;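 also: IP1 builds up when IMPase is blocked and the TR-FRET signal falls; potency is read from the fitted curve at half-maximal effect; plate controls were basal vehicle for no effect and high inhibitor control for full effect; nearly all actives have a fitted effect of over 50% in size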
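CHO cells stably expressing M1 receptor (2000/well) were cultured 16–30 h, then exposed to compounds with a small lithium addition for 30 min at 37C. IP1 was measured by TR-FRET competition; AC50 from Hill fits.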
HPGD block: HPGD (human) dehydrogenase inhibition. P15428. purified HPGD, NADH fluorescence kinetic, PGE2 substrate. Potency, µM, without a hit: at the highest dose activity change, negative = inhibition, hits mostly inhibitors. actives 4.3% (n = 150,000). AID 894; active = well fitted inhibition curve with a large enough effect, not every such curve was filed as active; inconclusive = small, poorly fitted or top-dose-only effect, or another doubt; inactive = no such curve, though single readings can be large or run the other way; also: potency is read from the fitted curve at half-maximal effect
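20 nM HPGD preincubated 15 min at room temperature with compound in 50 mM Tris-HCl pH 8, 0.01% Tween 20. Started with 1 mM NAD+ and 30 uM prostaglandin E2; NADH fluorescence (360/450 nm) read 5 times over 30-s intervals, last minus first.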
* hit, by the source's call; ? = inconclusive; · = not tested or not shown; [ ] = remark or other dose. Unless noted, calls follow the shape of the dose curve; as a rule, active = well fitted curve in the direction sought with a large enough effect; inconclusive = small, poorly fitted or top-dose-only effect, or another doubt; inactive = no such curve, though single readings can be large; an effect the other way counts as inactive or inconclusive. Unless noted, % is scaled to controls: 0 for no effect and ±100 for the full control effect.

SMILES	ALDH1A1 inh	IMPase cell inh	PNC inhibitor	ALOX12 inhib	IMPase Li inh	HPGD block
O=C(CCN1C(=O)C2CC=C(Cl)CC2C1=O)NCc1ccco1 (stereo not drawn)	22.4µM*	8.2	36.9	-3.7%	28.5%[38.3 µM]	-17.8%
CC1CCCN(C(=S)Nc2ccc3nc4n(c(=O)c3c2)CCCCC4)C1 (stereo not drawn)	?	1.9	-119.3*	-1.1%	26.1%	-28.6%
CON(C)S(=O)(=O)c1ccc2c(c1)N(Cc1ccc(C)cc1)C(=O)C1CCCN21 (stereo not drawn)	10µM*	·	·	·	-6.7%	·
Cc1cccc(N(CC(=O)NCc2ccc3c(c2)OCO3)C(=O)CCC(=O)Nc2ccccn2)c1C	28.2µM*	13.8	23.3	1.8%	4.0%[38.3 µM]	-15.3%
CCOC(=O)N1CCN(C(=O)Nc2sc3nc4n(c(=O)c3c2C)CCC(C)CC4)CC1 (stereo not drawn)	12.6µM*	?	-18.4	-23.5%	-7.7%[38.3 µM]	-22.3%
CC(C(=O)OCC(=O)Nc1ccc(S(=O)(=O)N2CCCCC2)cc1)N1C(=O)c2ccccc2C1=O (stereo not drawn)	-7.9%	2.7	12.5	-4.6%	14.4%[38.3 µM]	-8.7%
Cn1nnnc1SCC1=C(C(=O)O)N2C(=O)C(NC(=O)C(O)c3ccccc3)C2SC1 (stereo not drawn)	?	·	·	-3.0%	30.0%	?
CC(C)(C)n1nnnc1CN1CCSCC1	25.1µM*	-6.8	11.5	5.3%	-12.2%	-2.2%
CCCCNN	3.3%[13.5 µM]	·	·	-5.6%[11.4 µM]	8.9%	1.6%
CCN(CC(=O)Nc1ccc(OC)cc1)CC(=O)Nc1ccc(Br)cc1F	?	·	·	·	15.5%	·
C=CCN1C(c2ccccc2)=CS/C1=C(/C#N)c1nnc(N2CCOCC2)n1-c1ccccc1	5.62µM*	·	-2.8	-0.9%	7.2%	-28.5%
C#CCCCO/N=C1/[C@H]2O[C@@H]2[C@@H](O)[C@H]2[C@H]1CCn1c(=O)n(-c3ccccc3)c(=O)n12	13.1%[13.5 µM]	·	·	·	·	·
COc1cc(C(=O)NC(=S)Nc2cccc(-c3cc4ccccc4oc3=O)c2)cc(OC)c1OC	14.1µM*	3.7	-19.3	?	-1.1%[38.3 µM]	-6.0%
Cc1ccc(NC(=O)Cn2cccc2)c(C)c1	-0.9%	-1.5	28.1	8.6%	10.8%[38.3 µM]	2.24µM*
Cc1oc(=O)c(NC(=O)c2ccc(Cl)cc2)cc1C(=O)c1ccccc1	3.55µM*	3.8	-25.5	?	22.0%[38.3 µM]	31.6µM*
O=C(NCC1CCCO1)c1ccccc1 (stereo not drawn)	3.5%	-8.3	4.9	2.1%	-13.5%[38.3 µM]	20µM*
COc1ccc(NS(=O)(=O)c2cccc(Cl)c2)cc1S(=O)(=O)N1CCCCC1	15.8µM*	·	63.5	-5.7%	-5.2%	-8.6%
Cc1ccc(OCCn2cc(C(=O)C3CCCCC3)c3ccccc32)cc1	·	10.6	·	·	·	·
CC(C)Nc1nc(NC(C)C)nc(N(C#N)CCOc2ccc(Cl)cc2Cl)n1	-8.9%	-3.3	-13.9	-18.2%	9.7%	-8.6%
CC1=C(C)CC(c2ccccc2)C(C(=O)c2ccccc2O)C1 (stereo not drawn)	-1.3%[13.5 µM]	·	·	·	·	·
CN(C)c1ccc(C(=N)c2ccc(N(C)C)cc2)cc1	-10.8%	·	·	-7.1%	-11.5%	-2.6%
COc1ccnc(CSC(N)=Nc2cccc(C(F)(F)F)c2)c1	20µM*	·	18.2	-3.6%	3.2%	-13.3%
O=C(NCCC1=CCCCC1)c1ccc(Br)o1	3.55µM*	0.1	?	-6.7%	26.2%[38.3 µM]	-16.8%
N#C/C(=C\Nc1ccccn1)C(=O)C1CC1	-1.7%[13.5 µM]	·	·	-7.8%[11.4 µM]	2.9%	-4.5%
COc1ccc(C(=S)Nc2ccc(C)cc2)cc1	?	-6.1	128.3	4.3%	-9.0%[38.3 µM]	22.4µM*
SMILES	ALDH1A1 inh	IMPase cell inh	PNC inhibitor	ALOX12 inhib	IMPase Li inh	HPGD block
COC(=O)C1(CC(C)C)C=C2C(=C(c3ccccc3)C(=O)C2C)CN1 (stereo not drawn)	-11.4%	·	·	1.8%	-11.2%	?
CCOC(=O)c1cc(OC(=O)c2ccc(C)cc2)n(-c2ccccc2)n1	·	-7.1	·	·	·	·
Cc1c(C(=O)O)c(=S)sn1CCOc1ccccc1	-7.9%	8.7	9.8	-4.6%	19.6%[38.3 µM]	17.8µM*
CC1(C)CC(=O)C2=C(C1)OC(N)=C(C#N)C2c1cccs1 (stereo not drawn)	22.4µM*	·	·	·	1.5%	·
COc1ncc2nc(-c3ccc(F)cc3)c(=O)n(CCC#N)c2n1	?	·	·	-3.5%	-7.2%	?
O=S(=O)(Nc1nc2ccccc2nc1N1CCN(c2ccccn2)CC1)c1ccc(Cl)cc1	11.2µM*	8.7	-16.9	-2.5%	2.4%	-7.6%
COc1cc(C2Nc3ccc4ncccc4c3C3=C2C(=O)CC(C)(C)C3)cc(OC)c1O (stereo not drawn)	12.6µM*	10.9	-13.7	3.4%	2.2%[38.3 µM]	-13.1%
CC(NC(=O)CSC1=NCCS1)c1ccccc1 (stereo not drawn)	-0.5%	-3.9	59.6	0.8%	·	·
Nc1ccc(C(=O)c2cccs2)cn1	0.9%	·	·	·	·	·
CCOC(=O)c1cnc(SCc2nc(N)nc(Nc3ccccc3)n2)nc1N	1.6%	4.9	-123.0*	-2.5%	41.3%[38.3 µM]	-8.0%
COc1ccc(-n2c(=O)c(-c3cccs3)nc3cncnc32)cc1	?	·	·	·	-8.4%	·
CO[C@@H]1COC(=O)C/C=C\[C@H](C)[C@H](OC)COC(=O)[C@H]2CCCN2C(=O)C/C=C\[C@H]1C	-2.8%[13.5 µM]	·	·	·	·	·
COc1ccc(S(=O)(=O)N(C)CC(=O)Nc2c(F)cccc2F)cc1	?	6.8[1.84 µM]	-102.6*	-2.8%	12.4%[38.3 µM]	-5.0%
Cc1c(Cl)cccc1NC(=S)/C(=C(\[O-])c1ccc(Cl)s1)[n+]1ccccc1	9.4%	·	?	1.8%	-17.2%	?
Cc1ccc(-n2[nH]c(C)c(/C=N/Nc3ccc([N+](=O)[O-])cc3[N+](=O)[O-])c2=O)cc1	?	·	26.3	-2.6%	68.9%	-28.4%
CCOC(=O)c1c(NC(=O)c2ccco2)sc2c1CCCCC2	?	1.9	-26.0	-7.3%	22.3%[38.3 µM]	?
Cc1ccc2oc(=O)c3cc(C(=O)NCCN4CCc5ccccc5C4)sc3c2c1	28.2µM*	·	0.1	-1.2%	11.1%	?
c1csc(CNc2ccnc(-c3ccc4c(c3)OCO4)n2)c1	?	·	·	·	32.9%	·
